The values that follow come from PubChem BioAssay (NCI).

About 83,000 compounds went through this panel and 20% of them were active in at least one assay; those are over-represented in the sample as a whole.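 48-hour exposure, single concentration, 96-well plates; percent growth endpoint where 0 means no net growth. Active: below 10.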 The source made the active and inactive calls.

The test has as its system HS 578T breast. As to the kind of experiment: NCI-60 one-dose screen, 48 h (100 = growth as untreated, 0 = no growth, -100 = all killed). As to conditions: 10 µM unless noted.
Consider `O=C(CCl)Oc1ccc([N+](=O)[O-])cc1`, for which the growth is 128% (inactive).

With `Clc1cccc(Cl)c1CSc1nc2ccccc2n2cccc12`, the growth is 113% (inactive).

For the compound `Cc1cccnc1NC1OC(=O)c2ccccc21` (stereo not drawn), the growth is 138% (inactive).

In the case of `COc1cc(OC)c(NC(=O)C(Sc2nc(C)cc(C)c2C#N)c2ccccc2)cc1Cl` (stereo not drawn), the growth is 86.7% (inactive).

In the case of `COc1ccc(/C=N/NC(=O)COCC(=O)N/N=C/c2ccc(OC)cc2)cc1`, the growth is 114% (inactive).

Take `Nc1ccccc1SC1CC(=O)N(c2ccc(Cl)c(Cl)c2)C1=O` (stereo not drawn): the growth was 117% (inactive).

With `CC(C)c1ccccc1NC(=O)N1CCC(C(C)C)CC1`, the growth was 102% (inactive).

Regarding `FC(F)(F)c1cc(NC2=NCCN=C(Nc3cc(C(F)(F)F)cc(C(F)(F)F)c3)SS2)cc(C(F)(F)F)c1`, the growth is 79.3% (inactive).

As to `CC(CCC#N)(CCC#N)C(=O)c1ccccc1`, the growth is 97.8% (inactive).

Regarding `CCCCCCCCNC(=O)C(C)C`, the growth was 97.1% (inactive).

For `CCCCCCCCCCCCCCCCCC(=O)NCCNC(=O)CCCCCCCCCCCCCCCCC`, the growth was 107% (inactive).

Regarding `C=CCC(OC(C)=O)c1ccc(C(C)C)cc1` (stereo not drawn), the growth was 109% (inactive).

On to `CC(=O)c1cc(O)ccc1O`, for which the growth was 110% (inactive).

For the compound `CCCNS(=O)(=O)c1ccc(Cl)cc1`, the growth is 88.1% (inactive).

On to `S=c1nc(-c2ccccn2)c(-c2ccccn2)n[nH]1`, for which the growth was 105% (inactive).

With `CCOc1ccc(C(=O)NCC(C)C)cc1`, the growth was 107% (inactive).

As for `O=C(O)c1cccc(-n2ncc(Cl)c(Cl)c2=O)c1`, the growth is 98.3% (inactive).

In the case of `Cn1/c(=N\N=C\c2ccccc2OCCO)sc2ccccc21`, the growth is 99.8% (inactive).
